According to PubChem BioAssay AID1159580 (chemical genetic matrix, 2015):
The campaign covered roughly 5,500 compounds. About 2,000 (36%) were called active. Another 18% or so got no clear call; they are omitted. No stated cut-off is given here; in the data, active means normalized growth mostly below about 0.91 (no sharp cut-off); inconclusive means no clear call, values can overlap the other calls; inactive means mostly above about 0.92. The list shows a part of the results.

Assay: chemical genetic growth profiling, strain panel (AID 1159580);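 further: tested at 20 µM; growth read once vehicle control cultures reached saturation at 30 °C; 1 = growth at the plate median or of vehicle wells; lower values mean less growth of the strain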
Conditions: S. cerevisiae deletion strains, growth OD

Measured: normalized growth

C=CCn1c(=O)c2c(nc(-c3ccc(S(=O)(=O)O)cc3)n2C)n(C)c1=O
inactive: locus YAL013W, strain DEP1, active compounds read low 0.982 | locus YAL040C, strain CLN3, active compounds read low 0.965 | locus YCL061C, strain MRC1 (second series), active compounds read low 0.985 | locus YDR363W, strain ESC2, active compounds read low 1.07 | locus YER002W, strain NOP16, active compounds read low 1.01 | locus YGR078C, strain PAC10, active compounds read low 0.997 | locus YNL153C, strain GIM3, active compounds read low 1.01 | locus YNL175C, strain NOP13, active compounds read low 1 | locus YNL197C, strain WHI3, active compounds read low 0.987 | locus YNL224C, strain SQS1, active compounds read low 0.99 | locus YOR083W, strain WHI5 (second series), active compounds read low 1.03 | locus YPL241C, strain CIN2, active compounds read low 0.979
